Laboratory results from PubChem BioAssay (NCATS).
“And” between values parts separate entries of the source, which are not always exact repeats. Identical values can stand only once. Records with an inconclusive call do not appear. Entries that show only a call come without a potency. The source made the active and inactive calls. Unless noted, calls follow the shape of the dose curve; as a rule, active = well fitted curve in the direction sought with a large enough effect; inconclusive = small, poorly fitted or top-dose-only effect, or another doubt; inactive = no such curve, though single readings can be large; an effect the other way counts as inactive or inconclusive.

Tests used:
[1] = biological target: Cytochrome P450 3A4 (Homo sapiens) (UniProt P08684); experiment: qHTS Assay for Inhibitors and Substrates of Cytochrome P450 3A4 (AID 884); also: nearly all actives have a fitted effect of over 50% in size
Sequence of Cytochrome P450 3A4 (Homo sapiens) (P08684 whole entry, looked up): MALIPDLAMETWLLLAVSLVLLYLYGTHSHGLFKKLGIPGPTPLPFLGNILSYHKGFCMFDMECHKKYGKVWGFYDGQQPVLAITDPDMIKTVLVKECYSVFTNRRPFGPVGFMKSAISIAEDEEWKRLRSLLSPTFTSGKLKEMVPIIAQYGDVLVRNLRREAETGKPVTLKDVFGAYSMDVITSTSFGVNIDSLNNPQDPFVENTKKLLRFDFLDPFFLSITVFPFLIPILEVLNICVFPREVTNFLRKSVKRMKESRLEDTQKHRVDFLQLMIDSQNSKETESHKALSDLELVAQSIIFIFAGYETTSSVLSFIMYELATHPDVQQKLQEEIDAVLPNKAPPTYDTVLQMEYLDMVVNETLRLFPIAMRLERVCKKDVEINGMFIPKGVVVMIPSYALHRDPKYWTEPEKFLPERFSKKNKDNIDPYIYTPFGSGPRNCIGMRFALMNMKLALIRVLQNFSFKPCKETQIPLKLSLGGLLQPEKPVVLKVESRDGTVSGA
Outline: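 20 nM human CYP3A4 with 25 uM Luciferin-PPXE (at KM) in 200 mM KPO4, preincubated 10 min with compound; NADPH regeneration started a 60 min RT reaction. Luciferin detected by luminescence, normalized to 57 uM ketoconazole as full inhibition.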

[2] = qHTS assay for small molecule antagonists of retinoid X receptor alpha signaling (AID 588546; active = well fitted inhibition curve with a large enough effect in the signal ratio, with a control signal flat, not every such curve was filed as active; the % refers to the signal ratio;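 also: cells stimulated with 9-cis-retinoic acid as agonist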); conditions: HEK293T RXRa-UAS-bla, beta-lactamase ratio, antagonist mode; measured here: W530 green channel, cytotoxicity proxy
Outline: (§1)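 Beta-lactamase reporter inhibition, read as CCF4 fluorescence ratio (ex 405, em 460/530 nm) after 2 h at RT. HEK293T UAS-bla cells, 2500/well, were stimulated with 9-cis-RA at 500 or 100 nM final alongside test compound for 18 h at 37 C.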

[3] = biological target: Retinoic acid receptor RXR-alpha (Homo sapiens) (UniProt P19793); experiment: as above; conditions: HEK293T RXRa-UAS-bla, beta-lactamase ratio, antagonist mode
Sequence of Retinoic acid receptor RXR-alpha (Homo sapiens) (P19793 whole entry, looked up): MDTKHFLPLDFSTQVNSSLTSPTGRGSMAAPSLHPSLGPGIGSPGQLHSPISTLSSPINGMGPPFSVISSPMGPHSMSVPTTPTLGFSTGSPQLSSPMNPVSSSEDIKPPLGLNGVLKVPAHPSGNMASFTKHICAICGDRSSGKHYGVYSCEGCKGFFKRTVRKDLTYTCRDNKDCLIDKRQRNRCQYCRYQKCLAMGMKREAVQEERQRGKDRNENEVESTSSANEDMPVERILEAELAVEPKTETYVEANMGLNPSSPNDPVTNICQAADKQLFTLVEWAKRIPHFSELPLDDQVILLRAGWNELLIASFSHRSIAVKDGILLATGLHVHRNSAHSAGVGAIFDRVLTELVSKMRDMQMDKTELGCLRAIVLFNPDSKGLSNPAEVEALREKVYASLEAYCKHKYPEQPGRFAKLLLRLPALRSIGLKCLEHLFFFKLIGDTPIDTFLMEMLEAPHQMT
Outline: as §1

[4] = qHTS assay for environmental chemicals that activate the Aryl hydrocarbon Receptor (AhR) signaling pathway (AID 651777); conditions: 1A2-DRE human hepatoma cells, luciferase, 24 h; activation: stronger effect = higher value; also: nearly all actives have a fitted effect of over 15% in size; also: potency is read from the fitted curve at half-maximal effect
Outline: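 Reporter gene assay: hepatoma cells with DRE/CYP1A2-luciferase, 24 hr compound incubation at 37 C, 5% CO2, luminescence after One-Glo (30 min, RT).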

[5] = biological target: Peroxisome proliferator-activated receptor alpha (Homo sapiens) (UniProt Q07869); experiment: qHTS assay for small molecule agonists of the peroxisome proliferator-activated receptor alpha (PPARalpha) signaling pathway (AID 651778); conditions: PathHunter PPARalpha complementation, chemiluminescence, 6 h; max response: stronger effect = higher value; also: potency is read from the fitted curve at half-maximal effect
Sequence of Peroxisome proliferator-activated receptor alpha (Homo sapiens) (Q07869 whole entry, looked up): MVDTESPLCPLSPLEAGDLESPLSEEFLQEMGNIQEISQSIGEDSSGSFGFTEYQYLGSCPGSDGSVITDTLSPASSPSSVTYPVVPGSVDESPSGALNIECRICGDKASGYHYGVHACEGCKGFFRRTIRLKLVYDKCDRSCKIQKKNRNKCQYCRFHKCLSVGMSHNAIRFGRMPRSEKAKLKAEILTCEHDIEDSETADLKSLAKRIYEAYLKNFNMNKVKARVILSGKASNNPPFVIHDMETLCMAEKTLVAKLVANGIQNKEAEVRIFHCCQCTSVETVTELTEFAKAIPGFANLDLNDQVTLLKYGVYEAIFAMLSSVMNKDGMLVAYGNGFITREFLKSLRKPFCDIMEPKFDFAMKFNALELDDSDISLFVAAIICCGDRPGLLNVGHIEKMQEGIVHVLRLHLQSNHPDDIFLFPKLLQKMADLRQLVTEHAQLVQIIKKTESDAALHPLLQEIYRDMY
Outline: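 Cells plated at 2,000/well and held overnight at 37 C, 5% CO2, then compound added by pin tool for 6 hr; after PathHunter detection reagent and 60 min at room temperature, chemiluminescence from enzyme complementation was read.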

[6] = qHTS assay for small molecule agonists of the antioxidant response element (ARE) signaling pathway measured by Nrf2-dependant transcriptional activity - cell viability counter screen (AID 720653; active = well fitted curve in the direction sought with a large enough effect in the repeat runs; an effect the other way counts as inactive or inconclusive); conditions: ARE-bla HepG2 viability, CellTiter-Glo ATP luminescence, 16 h; max response: stronger effect = lower value
Outline: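 ARE-bla HepG2 cells (2,000/well) rested 5 hrs at 37C/5% CO2, then exposed to compounds in DMSO for 16 hrs. Viability was read in the same wells as intracellular ATP by luminescence, 30 min at room temperature after reagent addition.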

[7] = qHTS assay for cell viability of HEK293 cells (AID 743288); conditions: ATP luminescence (CellTiter-Glo), 18 h; max response: stronger effect = lower value; also: nearly all actives have a fitted effect of over 50% in size
Outline: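 The Tox21 protocol used parental HEK293 cells treated for 18 h at 37 C with compounds delivered by pintool; ATP-coupled luminescence after 30 min at room temperature gave viability.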

[8] = qHTS assay for cell viability of the p53RE-bla HCT-116 cell line (AID 743292); also: nearly all actives have a fitted effect of over 55% in size
Outline: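 ATP-based luminescence, 16 h compound exposure at 37 C, p53RE-bla HCT-116 cells at 4,000/well.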

[9] = HepG2 viability counterscreen (readout 1: protease activity) against the NCATS DSHEA and TCM libraries (AID 1794841);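 also: cells exposed to compounds for about 24 h before the protease read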
Outline: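 Cytotoxicity was assessed in HepG2 cells plated at 1,000 cells/well and exposed for about 24 hours to a concentration series. Protease activity and ATP content were measured sequentially in each well.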

[10] = biological target: Cytochrome P450 2C19 (Homo sapiens) (UniProt P33261); experiment: qHTS for inhibitors of CYP2C19 against the NCATS DSHEA and TCM libraries (AID 1919974);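 also: luminescence from luciferin released by CYP2C19 oxidation of a pro-luciferin substrate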; also: potency is read from the fitted curve at half-maximal effect
Sequence of Cytochrome P450 2C19 (Homo sapiens) (P33261 whole entry, looked up): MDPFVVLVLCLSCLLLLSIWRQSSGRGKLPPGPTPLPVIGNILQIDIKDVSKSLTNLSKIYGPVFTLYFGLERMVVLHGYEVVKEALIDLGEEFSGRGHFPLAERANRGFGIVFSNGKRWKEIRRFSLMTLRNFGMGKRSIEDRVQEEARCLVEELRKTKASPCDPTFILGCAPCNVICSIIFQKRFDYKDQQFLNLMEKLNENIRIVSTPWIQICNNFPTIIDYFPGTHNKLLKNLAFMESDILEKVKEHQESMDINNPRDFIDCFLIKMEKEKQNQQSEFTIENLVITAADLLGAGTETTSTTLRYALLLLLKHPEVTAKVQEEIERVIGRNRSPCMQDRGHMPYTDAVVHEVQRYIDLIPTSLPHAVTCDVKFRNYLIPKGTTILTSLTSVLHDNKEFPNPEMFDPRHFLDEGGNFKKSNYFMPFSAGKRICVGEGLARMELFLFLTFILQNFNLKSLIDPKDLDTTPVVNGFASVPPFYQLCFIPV
Outline: (§2)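 Light output from converted D-luciferin reports remaining CYP activity. Compounds preincubate with enzyme and substrate for 15 min; NADPH regeneration (1x final) runs the reaction for 30-45 min.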

[11] = Dual reporter qHTS for antagonist of Pregnane X Receptor (hPXR) against the NCATS DSHEA and TCM libraries: Fluorescence Readout (AID 1920061)
Outline: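 HepG2 hPXR-Luc, 2000 cells/well, charcoal-stripped FBS medium; 5 h attach; RIF 2 uM final; 24 h 37C/5% CO2; CellTiter-Fluor 1 h, fluor 405/540; ONE-Glo 30 min RT, lum.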

[12] = biological target: Cytochrome P450 2C9 (Homo sapiens) (UniProt P11712); experiment: qHTS for inhibitors of CYP2C9 against the NCATS DSHEA and TCM libraries (AID 1919973); also: potency is read from the fitted curve at half-maximal effect;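 as to activity change, negative = inhibition: luminogenic pro-luciferin CYP2C9 substrate turned into luciferin with NADPH regeneration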
Sequence of Cytochrome P450 2C9 (Homo sapiens) (P11712 whole entry, looked up): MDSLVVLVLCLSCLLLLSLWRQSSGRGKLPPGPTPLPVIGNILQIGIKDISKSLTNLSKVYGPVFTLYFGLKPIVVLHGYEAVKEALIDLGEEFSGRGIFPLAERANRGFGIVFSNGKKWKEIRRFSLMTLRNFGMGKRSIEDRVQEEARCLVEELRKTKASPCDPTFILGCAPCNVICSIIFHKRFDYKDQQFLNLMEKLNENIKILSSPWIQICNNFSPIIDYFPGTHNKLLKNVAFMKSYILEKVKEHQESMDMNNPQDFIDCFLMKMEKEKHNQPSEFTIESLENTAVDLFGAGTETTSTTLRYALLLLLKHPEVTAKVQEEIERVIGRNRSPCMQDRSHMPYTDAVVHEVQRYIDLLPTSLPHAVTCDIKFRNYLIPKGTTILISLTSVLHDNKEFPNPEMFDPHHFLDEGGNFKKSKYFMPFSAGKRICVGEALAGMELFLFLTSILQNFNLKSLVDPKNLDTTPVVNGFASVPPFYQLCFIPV
Outline: as §2

[13] = biological target: Cytochrome P450 3A4 (Homo sapiens) (UniProt P08684); experiment: qHTS Assay for Activators of Cytochrome P450 3A4 (AID 885); also: nearly all actives have a fitted effect of over 65% in size
Outline: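 Steps: enzyme/substrate mix dispensed; compound added, 10 min RT; NADPH regeneration solution added, 60 min RT; luciferin detection buffer stops reaction; 20 min later luminescence measured.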

[14] = AP1 Signaling Pathway (AID 357; active = well fitted curve in either direction with a large enough effect, not every such curve was filed as active;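 also: ME-180 reporter cells stimulated with EGF at its EC50 level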); conditions: ME-180 AP-1-bla reporter, EGF-induced, beta-lactamase ratio, 5 h; at 7.69 µM (top of the series) unless noted
Outline: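 AP-1-bla ME-180 cells, Opti-MEM + 0.5% dialyzed FBS, plated overnight 37 °C. Cpd titration + EC50 EGF, 5 h 37 °C. CCF4 2.5 h RT; ex 405, em 460/530 ratio → %activity, AC50.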

[15] = biological target: 3',5'-cyclic-AMP phosphodiesterase 4B (Homo sapiens) (UniProt Q07343); experiment: qHTS Assay for Inhibitors of PDE-IV (AID 607; active = well fitted activation curve with a large enough effect in the main read-out, with a control signal flat, not every such curve was filed as active)
Sequence of 3',5'-cyclic-AMP phosphodiesterase 4B (Homo sapiens) (Q07343 whole entry, looked up): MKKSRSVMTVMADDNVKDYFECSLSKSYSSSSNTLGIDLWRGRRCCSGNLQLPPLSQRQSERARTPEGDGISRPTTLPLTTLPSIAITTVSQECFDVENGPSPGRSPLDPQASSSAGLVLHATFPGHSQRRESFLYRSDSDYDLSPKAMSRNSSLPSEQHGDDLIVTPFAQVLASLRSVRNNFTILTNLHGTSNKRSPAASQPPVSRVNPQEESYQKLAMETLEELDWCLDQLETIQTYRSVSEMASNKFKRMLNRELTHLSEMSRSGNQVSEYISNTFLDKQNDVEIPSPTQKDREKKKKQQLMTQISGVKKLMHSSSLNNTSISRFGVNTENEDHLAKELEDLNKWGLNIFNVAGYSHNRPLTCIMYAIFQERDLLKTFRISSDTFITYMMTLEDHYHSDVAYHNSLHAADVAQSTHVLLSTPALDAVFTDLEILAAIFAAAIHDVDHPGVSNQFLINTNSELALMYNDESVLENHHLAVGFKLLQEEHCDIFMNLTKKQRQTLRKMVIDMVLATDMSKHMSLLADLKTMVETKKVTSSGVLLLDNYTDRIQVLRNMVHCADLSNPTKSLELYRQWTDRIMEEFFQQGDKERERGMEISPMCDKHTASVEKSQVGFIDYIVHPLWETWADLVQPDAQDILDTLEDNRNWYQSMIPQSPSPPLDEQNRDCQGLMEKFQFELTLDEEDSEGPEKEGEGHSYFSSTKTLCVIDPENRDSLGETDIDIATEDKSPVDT
Outline: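 The readout is membrane depolarisation from a cAMP-sensing CNG channel, detected with a potential dye at ex 535/em 590. Cells were HEK293-derived (endogenous PDE-IV) at 1000 cells/well, titrated up to 22.9 uM final.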

[16] = qHTS Assay for Identification of Small Molecule Agonists for Hypoxia Response Element Signaling Pathway (AID 914; active = well fitted activation curve with a large enough effect in the signal ratio, with a control signal flat, not every such curve was filed as active; the % refers to the signal ratio); conditions: ME-180 (cervical carcinoma) HRE-bla reporter, beta-lactamase ratio, CoCl2, 17 h; activation: stronger effect = higher value
Outline: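 A beta-lactamase reporter under hypoxia response element control in ME-180 cells served as the system. Compound titrations plus EC50 CoCl2 ran 17 h at 37 degrees Celsius; AC50 values were fitted from %Activity.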

[17] = biological target: Dual specificity protein kinase CLK4 (Homo sapiens) (UniProt Q9HAZ1); experiment: qHTS Assay for Inhibitors of CDC-like Kinase 4 (ADP-FP Assay) (AID 1795);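 also: recombinant human CLK4 phosphorylating RS repeat peptide at 1 µM ATP; nearly all actives have a fitted effect of over 60% in size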
Sequence of Dual specificity protein kinase CLK4 (Homo sapiens) (Q9HAZ1 whole entry, looked up): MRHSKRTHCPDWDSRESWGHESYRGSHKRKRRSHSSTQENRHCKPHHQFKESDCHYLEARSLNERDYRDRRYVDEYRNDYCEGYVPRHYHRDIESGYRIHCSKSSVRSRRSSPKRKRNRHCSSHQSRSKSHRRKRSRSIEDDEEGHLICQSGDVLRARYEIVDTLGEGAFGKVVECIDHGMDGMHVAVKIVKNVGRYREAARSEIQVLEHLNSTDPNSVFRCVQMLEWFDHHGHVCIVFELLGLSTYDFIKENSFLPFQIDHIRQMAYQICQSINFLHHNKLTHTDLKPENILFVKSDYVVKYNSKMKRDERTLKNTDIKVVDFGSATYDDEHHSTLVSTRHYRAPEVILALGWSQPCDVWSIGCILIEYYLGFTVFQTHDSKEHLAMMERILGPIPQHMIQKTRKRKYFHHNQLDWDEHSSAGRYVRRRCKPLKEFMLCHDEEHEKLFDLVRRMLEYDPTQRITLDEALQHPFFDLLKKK
Outline: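 Inhibition of ADP formation by 6.25 nM Clk4 is measured using 1 uM ATP and 100 uM RS repeat peptide over one hour. Produced ADP displaces a fluorescent tracer from antibody, lowering polarization.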

O=C(O)c1ccccc1
Potency [1]: inactive | max response [2]: -4.31% | max response [3]: -3.53% (inactive) | activation [4]: 2.1% (inactive) | max response [5]: -2.27% (inactive) | max response [6]: 1.2% (inactive) | max response [7]: -1.04% (inactive) | Potency [8]: inactive | outcome [9]: inactive | Potency [10]: inactive | outcome [11]: inactive

C=C1C[C@@]23CC[C@H]4[C@@](C)(CCC[C@@]4(C)C(=O)O[C@@H]4O[C@H](CO)[C@@H](O)[C@H](O)[C@H]4O[C@@H]4O[C@H](CO)[C@@H](O)[C@H](O)[C@H]4O)[C@@H]2CC[C@]1(O[C@@H]1O[C@H](CO)[C@@H](O)[C@H](O)[C@H]1O[C@@H]1O[C@H](CO)[C@@H](O)[C@H](O)[C@H]1O)C3
Potency [12]: inactive

CCCCCC(=O)CC
Potency [10]: inactive | outcome [11]: inactive

CCCCCCCC/C=C\CCCCCCCCCCCC(=O)O
outcome [9]: inactive

O=C(O[C@@H]1Cc2c(O)cc(O)cc2O[C@@H]1c1ccc(O)c(O)c1)c1cc(O)c(O)c(O)c1
outcome [9]: inactive | Potency [12]: 12.6 µM (active) | outcome [11]: inactive

CCCCCCCCCCCCCC(=O)OCC(O)CO (stereo unspecified)
outcome [11]: inactive

COc1ccc(C(=O)O)cc1
outcome [9]: inactive | Potency [10]: inactive

CC(C)=CCC[C@](C)(O[C@@H]1O[C@H](CO)[C@@H](O)[C@H](O)[C@H]1O)[C@H]1CC[C@]2(C)[C@@H]1[C@H](O)C[C@@H]1[C@@]3(C)CC[C@H](O[C@@H]4O[C@H](CO)[C@@H](O)[C@H](O)[C@H]4O[C@@H]4O[C@H](CO)[C@@H](O)[C@H](O)[C@H]4O)C(C)(C)[C@@H]3CC[C@]12C
Potency [12]: inactive | outcome [11]: inactive

CCCCCCCCCC=O
outcome [9]: inactive

CC1=CC[C@H](C(C)C)C=C1
outcome [11]: inactive

C[C@@H]1OC(O[C@H]2[C@H](O)[C@@H](O)[C@H](OC[C@H]3O[C@@H](OC(=O)[C@]45CCC(C)(C)C[C@@H]4C4=CCC6[C@@]7(C)CC[C@H](OC8OC[C@H](O)[C@H](O)[C@H]8OC8O[C@@H](C)[C@H](O)[C@@H](O)[C@H]8O)[C@@](C)(CO)C7CC[C@@]6(C)[C@]4(C)CC5)[C@H](O)[C@@H](O)[C@@H]3O)O[C@@H]2CO)[C@H](O)[C@H](O)[C@H]1O (stereo partly specified)
outcome [9]: inactive

O[C@@H]1[C@@H](O)[C@H](OC/C=C/c2ccccc2)O[C@H](CO[C@@H]2OC[C@H](O)[C@H](O)[C@H]2O)[C@H]1O
Potency [12]: inactive | outcome [11]: inactive

CC(C)c1ccc(C=O)cc1
Potency [12]: inactive | Potency [10]: inactive | outcome [11]: inactive

C=C(C)C(CC=C(C)C)CC12CC(CC=C(C)C)C(C)(C)C(CC=C(C)C)(C(=O)/C(=C(\O)c3ccc(O)c(O)c3)C1=O)C2=O (stereo unspecified)
Potency [10]: 25.1 µM (active)

CC(C)=CCCC(C)(OC1OC(COC2OC(CO)C(O)C2O)C(O)C(O)C1O)C1CCC2(C)C1C(O)CC1C3(C)CCC(OC4OC(CO)C(O)C(O)C4OC4OC(CO)C(O)C(O)C4O)C(C)(C)C3CCC12C (stereo unspecified)
outcome [9]: inactive | Potency [10]: inactive | outcome [11]: inactive

CCCCCCC/C=C/C(=O)CCc1ccc(O)c(OC)c1
outcome [9]: inactive | Potency [12]: 25.1 µM (active) | outcome [11]: inactive

O=Cc1ccccc1O
outcome [9]: inactive | Potency [10]: inactive | outcome [11]: inactive

COc1ccc(-c2coc3cc(O[C@@H]4O[C@H](CO)[C@@H](O)[C@H](O)[C@H]4O)ccc3c2=O)cc1
outcome [11]: inactive

CCCCCCCCCCCCCC(=O)O
Potency [1]: inactive | max response [2]: 9.83% and 0.375% | max response [3]: -6.83% (inactive) and -2.87% (inactive) | activation [4]: -0.758% (inactive) and 0.233% (inactive) | Potency [5]: 22.4 µM (active) | max response [6]: 1.31% (inactive) and -9.4% (inactive) | max response [7]: 2.25% (inactive) and -11.5% (inactive) | Potency [8]: inactive | outcome [11]: inactive

COc1ccc(/C=C/c2cc(OC)cc(=O)o2)cc1
max response [2]: 19.1% | max response [3]: -3.53% (inactive) | Potency [4]: 10 µM (active) | max response [5]: 9.34% (inactive) | max response [6]: 11.1% (inactive) | max response [7]: -19.9% (inactive) | Potency [8]: inactive | outcome [9]: inactive

OCCc1ccc(O)cc1
outcome [11]: inactive

Cc1ccc(C(C)C)cc1
Potency [10]: inactive

COc1cc(/C=C/c2ccccc2)oc(=O)c1
outcome [13]: inactive | max response [2]: 21.7% | max response [3]: -7.15% (inactive) | Potency [4]: 7.08 µM (active) | max response [5]: -1.59% (inactive) | max response [6]: -6.81% (inactive) | max response [7]: -23% (inactive) | Potency [8]: inactive

C=C1CC[C@H](O)C/C1=C\C=C1/CCC[C@]2(C)[C@@H]([C@H](C)CC[C@H](C)C(C)C)CC[C@@H]12
outcome [9]: inactive | outcome [11]: inactive

Cc1ccc(O)c(O)c1
Potency [10]: inactive

COc1ncc2nc(-c3cccs3)c(=O)n(CCC#N)c2n1
activity change, negative = inhibition [14]: 10.4% (inactive) | Potency [15]: inactive | outcome [13]: inactive | activation [16]: 25.6% (inactive) | Potency [17]: inactive

COc1ccc2[nH]cc(CCNc3nc(-c4c(C)noc4C)nc4ccccc34)c2c1
activity change, negative = inhibition [14]: -24.6% (inactive) | Potency [15]: inactive | Potency [17]: inactive

O=c1cnc2cnc(N3CCOCC3)nc2n1Cc1cccs1
activity change, negative = inhibition [14]: -3.18% (inactive) | Potency [15]: inactive | outcome [13]: inactive | Potency [17]: inactive

Cc1nc2cnc(N3CCOCC3)nc2n(CCc2ccccc2)c1=O
activity change, negative = inhibition [14]: 3.7% (inactive) | Potency [17]: inactive

CCCCCCCCCCCC(=O)O
Potency [1]: inactive | max response [2]: 24.4% and 28.8% | max response [3]: -14.3% (inactive) and -10.1% (inactive) | activation [4]: 0.903% (inactive) and 1.44% (inactive) | max response [5]: 9.6% (inactive) and 16.5% (inactive) | max response [6]: 8.32% (inactive) and -0.379% (inactive) | max response [7]: -8.75% (inactive) and -7.33% (inactive) | Potency [8]: inactive | outcome [9]: inactive | outcome [11]: inactive

c1ccc2c(NCCN3CCOCC3)nc(-c3ccc4c(c3)OCO4)nc2c1
activity change, negative = inhibition [14]: -11.7% (inactive) | Potency [15]: inactive | Potency [17]: inactive

CC1(C)CC[C@]2(C(=O)O)CC[C@]3(C)C(=CCC4[C@@]5(C)CC[C@H](O)[C@@](C)(CO)C5CC[C@]43C)[C@H]2C1 (stereo partly specified)
Potency [12]: inactive

CCCCC/C=C/C/C=C/CCCCCCCC(=O)O
outcome [9]: inactive | outcome [11]: inactive

CN(C)Cc1ccccc1-c1ccc2ncnc(N(C)C)c2c1
activity change, negative = inhibition [14]: -1.59% (inactive) | Potency [15]: inactive | outcome [13]: inactive | Potency [17]: inactive
